Laboratory results published in the supplement of paper PMC11732987, “Enantioselective OTUD7B fragment discovery through chemoproteomics screening and high-throughput optimisation” (Communications Chemistry, 2025).

Experiments:
Experiment in all cases: log2 ratio of Biotin-Ahx-Ub-VS probe labelling (fragment/DMSO); higher = less target engagement (more negative = stronger competition), active = hit call of the paper (q ≤ 0.05, log2 ratio ≤ -1)
Details in all cases: compound concentration: 200 uM; treatment time: 3 h
[1] = target: USP34 (UniProt Q70CQ2)
Method in brief: (§1)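 The table lists average log2 ratios of fragment over vehicle, from an unpaired t-test on global-median-normalised Spectronaut label-free quantities. Proteins with ≥2 unique peptides were used. Samples were HEK293T lysate (495 µg) treated in triplicate with fragment at 200 µM or vehicle for 3 h, then with Biotin-Ahx-Ub-VS (0.5 µM final) for 1 h, with labelled DUBs NeutrAvidin-enriched and run by diaPASEF LC-MS/MS.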

[2] = target: T1, USP36 (UniProt Q9P275)
T1 sequence (whole entry): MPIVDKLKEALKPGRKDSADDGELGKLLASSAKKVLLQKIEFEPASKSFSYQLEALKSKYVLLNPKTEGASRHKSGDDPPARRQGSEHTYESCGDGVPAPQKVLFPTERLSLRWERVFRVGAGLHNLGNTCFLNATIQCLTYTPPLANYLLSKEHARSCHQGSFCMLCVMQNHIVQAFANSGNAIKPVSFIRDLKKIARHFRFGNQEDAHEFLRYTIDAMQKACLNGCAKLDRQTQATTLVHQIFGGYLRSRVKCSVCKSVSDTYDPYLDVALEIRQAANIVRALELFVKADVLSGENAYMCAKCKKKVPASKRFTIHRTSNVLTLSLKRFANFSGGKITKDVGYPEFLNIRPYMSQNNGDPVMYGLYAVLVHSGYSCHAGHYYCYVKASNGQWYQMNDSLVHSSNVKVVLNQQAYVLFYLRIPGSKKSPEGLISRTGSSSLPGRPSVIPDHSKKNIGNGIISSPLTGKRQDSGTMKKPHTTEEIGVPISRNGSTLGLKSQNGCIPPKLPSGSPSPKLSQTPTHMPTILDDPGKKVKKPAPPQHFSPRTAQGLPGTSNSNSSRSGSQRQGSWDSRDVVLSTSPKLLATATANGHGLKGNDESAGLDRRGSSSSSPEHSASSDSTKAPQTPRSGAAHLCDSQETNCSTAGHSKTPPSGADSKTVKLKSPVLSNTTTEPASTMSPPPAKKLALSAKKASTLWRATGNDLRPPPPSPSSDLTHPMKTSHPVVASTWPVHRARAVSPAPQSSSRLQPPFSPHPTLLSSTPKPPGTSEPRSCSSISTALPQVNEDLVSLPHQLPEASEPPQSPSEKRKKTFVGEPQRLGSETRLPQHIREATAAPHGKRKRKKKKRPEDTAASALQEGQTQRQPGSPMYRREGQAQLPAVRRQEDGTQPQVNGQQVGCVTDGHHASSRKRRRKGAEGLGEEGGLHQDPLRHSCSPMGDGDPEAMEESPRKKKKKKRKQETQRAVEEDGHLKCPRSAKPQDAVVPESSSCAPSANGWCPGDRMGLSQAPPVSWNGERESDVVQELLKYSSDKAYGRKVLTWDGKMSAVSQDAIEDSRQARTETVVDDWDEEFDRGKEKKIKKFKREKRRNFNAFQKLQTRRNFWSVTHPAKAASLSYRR
Method in brief: as §1

[3] = target: T2, USP38 (UniProt Q8NB14)
T2 sequence (whole entry): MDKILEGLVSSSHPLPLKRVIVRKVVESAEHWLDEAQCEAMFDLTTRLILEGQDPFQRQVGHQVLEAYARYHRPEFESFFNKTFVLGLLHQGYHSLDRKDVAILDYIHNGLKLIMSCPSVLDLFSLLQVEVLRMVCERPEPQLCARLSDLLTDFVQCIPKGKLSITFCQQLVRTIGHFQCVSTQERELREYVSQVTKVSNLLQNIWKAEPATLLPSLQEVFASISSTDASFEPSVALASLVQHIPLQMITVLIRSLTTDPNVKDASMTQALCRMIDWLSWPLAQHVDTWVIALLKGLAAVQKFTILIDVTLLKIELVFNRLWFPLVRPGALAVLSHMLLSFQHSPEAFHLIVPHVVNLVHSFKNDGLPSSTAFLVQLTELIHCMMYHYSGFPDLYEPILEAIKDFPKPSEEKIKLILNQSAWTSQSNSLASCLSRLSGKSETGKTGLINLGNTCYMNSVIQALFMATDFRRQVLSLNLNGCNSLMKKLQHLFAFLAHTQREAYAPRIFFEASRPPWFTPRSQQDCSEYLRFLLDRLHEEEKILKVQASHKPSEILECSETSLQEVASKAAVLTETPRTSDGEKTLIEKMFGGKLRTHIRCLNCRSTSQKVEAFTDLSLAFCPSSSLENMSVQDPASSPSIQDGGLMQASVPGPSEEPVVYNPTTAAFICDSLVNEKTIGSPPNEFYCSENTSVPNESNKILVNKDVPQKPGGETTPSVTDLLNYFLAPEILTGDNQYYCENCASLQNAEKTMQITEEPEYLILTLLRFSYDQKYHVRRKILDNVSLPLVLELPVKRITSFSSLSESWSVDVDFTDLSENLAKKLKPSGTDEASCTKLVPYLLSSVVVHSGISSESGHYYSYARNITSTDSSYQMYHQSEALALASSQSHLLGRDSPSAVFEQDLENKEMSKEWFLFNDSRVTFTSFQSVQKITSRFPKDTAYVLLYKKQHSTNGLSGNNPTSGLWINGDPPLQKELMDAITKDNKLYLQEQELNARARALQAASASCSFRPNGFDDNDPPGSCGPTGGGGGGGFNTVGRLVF
Method in brief: as §1

[4] = target: T3, USP39 (UniProt Q53GS9)
T3 sequence (whole entry): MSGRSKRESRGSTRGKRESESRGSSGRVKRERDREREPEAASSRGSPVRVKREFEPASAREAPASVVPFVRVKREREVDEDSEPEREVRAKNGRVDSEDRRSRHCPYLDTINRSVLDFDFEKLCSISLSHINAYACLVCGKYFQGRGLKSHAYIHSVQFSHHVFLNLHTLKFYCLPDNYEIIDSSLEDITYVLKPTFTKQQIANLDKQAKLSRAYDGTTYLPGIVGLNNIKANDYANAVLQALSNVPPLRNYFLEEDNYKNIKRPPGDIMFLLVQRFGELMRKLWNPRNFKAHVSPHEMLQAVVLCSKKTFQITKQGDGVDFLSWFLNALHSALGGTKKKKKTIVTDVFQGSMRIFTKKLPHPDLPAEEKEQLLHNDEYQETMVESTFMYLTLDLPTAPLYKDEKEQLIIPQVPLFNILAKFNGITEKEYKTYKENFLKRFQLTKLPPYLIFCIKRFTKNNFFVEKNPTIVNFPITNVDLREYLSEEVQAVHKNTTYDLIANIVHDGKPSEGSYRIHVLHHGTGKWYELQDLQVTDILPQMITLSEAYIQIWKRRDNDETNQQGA
Method in brief: as §1

[5] = target: T4, USP4 (UniProt Q13107)
T4 sequence (whole entry): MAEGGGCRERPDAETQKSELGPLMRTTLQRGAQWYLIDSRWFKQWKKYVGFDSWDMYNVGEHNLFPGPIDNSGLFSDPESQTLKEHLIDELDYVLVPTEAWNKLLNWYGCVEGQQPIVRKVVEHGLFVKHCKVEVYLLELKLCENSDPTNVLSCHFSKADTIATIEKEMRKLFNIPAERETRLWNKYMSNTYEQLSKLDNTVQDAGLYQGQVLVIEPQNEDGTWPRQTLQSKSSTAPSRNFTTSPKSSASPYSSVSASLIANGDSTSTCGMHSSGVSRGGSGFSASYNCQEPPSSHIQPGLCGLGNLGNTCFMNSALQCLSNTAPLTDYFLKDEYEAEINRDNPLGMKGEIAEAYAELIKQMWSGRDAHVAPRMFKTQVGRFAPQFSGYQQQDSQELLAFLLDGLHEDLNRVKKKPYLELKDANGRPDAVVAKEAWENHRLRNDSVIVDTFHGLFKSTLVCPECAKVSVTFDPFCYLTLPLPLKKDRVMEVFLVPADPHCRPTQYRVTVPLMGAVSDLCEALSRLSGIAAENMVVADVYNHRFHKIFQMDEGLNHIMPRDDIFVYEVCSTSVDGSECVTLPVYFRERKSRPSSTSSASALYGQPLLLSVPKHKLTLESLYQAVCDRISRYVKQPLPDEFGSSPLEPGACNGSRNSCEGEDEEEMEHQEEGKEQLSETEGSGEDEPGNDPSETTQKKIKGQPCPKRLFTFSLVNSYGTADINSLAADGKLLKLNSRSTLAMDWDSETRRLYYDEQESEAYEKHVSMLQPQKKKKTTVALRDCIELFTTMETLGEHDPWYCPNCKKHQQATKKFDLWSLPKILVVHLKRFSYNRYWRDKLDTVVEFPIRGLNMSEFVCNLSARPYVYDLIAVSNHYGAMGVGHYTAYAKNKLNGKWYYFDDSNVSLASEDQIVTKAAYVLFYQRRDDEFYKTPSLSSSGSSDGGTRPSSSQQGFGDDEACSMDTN
Method in brief: as §1

Measured: log2 ratio of Biotin-Ahx-Ub-VS probe labelling

USP34, sequence (Q70CQ2 whole entry, the tested form may be a part): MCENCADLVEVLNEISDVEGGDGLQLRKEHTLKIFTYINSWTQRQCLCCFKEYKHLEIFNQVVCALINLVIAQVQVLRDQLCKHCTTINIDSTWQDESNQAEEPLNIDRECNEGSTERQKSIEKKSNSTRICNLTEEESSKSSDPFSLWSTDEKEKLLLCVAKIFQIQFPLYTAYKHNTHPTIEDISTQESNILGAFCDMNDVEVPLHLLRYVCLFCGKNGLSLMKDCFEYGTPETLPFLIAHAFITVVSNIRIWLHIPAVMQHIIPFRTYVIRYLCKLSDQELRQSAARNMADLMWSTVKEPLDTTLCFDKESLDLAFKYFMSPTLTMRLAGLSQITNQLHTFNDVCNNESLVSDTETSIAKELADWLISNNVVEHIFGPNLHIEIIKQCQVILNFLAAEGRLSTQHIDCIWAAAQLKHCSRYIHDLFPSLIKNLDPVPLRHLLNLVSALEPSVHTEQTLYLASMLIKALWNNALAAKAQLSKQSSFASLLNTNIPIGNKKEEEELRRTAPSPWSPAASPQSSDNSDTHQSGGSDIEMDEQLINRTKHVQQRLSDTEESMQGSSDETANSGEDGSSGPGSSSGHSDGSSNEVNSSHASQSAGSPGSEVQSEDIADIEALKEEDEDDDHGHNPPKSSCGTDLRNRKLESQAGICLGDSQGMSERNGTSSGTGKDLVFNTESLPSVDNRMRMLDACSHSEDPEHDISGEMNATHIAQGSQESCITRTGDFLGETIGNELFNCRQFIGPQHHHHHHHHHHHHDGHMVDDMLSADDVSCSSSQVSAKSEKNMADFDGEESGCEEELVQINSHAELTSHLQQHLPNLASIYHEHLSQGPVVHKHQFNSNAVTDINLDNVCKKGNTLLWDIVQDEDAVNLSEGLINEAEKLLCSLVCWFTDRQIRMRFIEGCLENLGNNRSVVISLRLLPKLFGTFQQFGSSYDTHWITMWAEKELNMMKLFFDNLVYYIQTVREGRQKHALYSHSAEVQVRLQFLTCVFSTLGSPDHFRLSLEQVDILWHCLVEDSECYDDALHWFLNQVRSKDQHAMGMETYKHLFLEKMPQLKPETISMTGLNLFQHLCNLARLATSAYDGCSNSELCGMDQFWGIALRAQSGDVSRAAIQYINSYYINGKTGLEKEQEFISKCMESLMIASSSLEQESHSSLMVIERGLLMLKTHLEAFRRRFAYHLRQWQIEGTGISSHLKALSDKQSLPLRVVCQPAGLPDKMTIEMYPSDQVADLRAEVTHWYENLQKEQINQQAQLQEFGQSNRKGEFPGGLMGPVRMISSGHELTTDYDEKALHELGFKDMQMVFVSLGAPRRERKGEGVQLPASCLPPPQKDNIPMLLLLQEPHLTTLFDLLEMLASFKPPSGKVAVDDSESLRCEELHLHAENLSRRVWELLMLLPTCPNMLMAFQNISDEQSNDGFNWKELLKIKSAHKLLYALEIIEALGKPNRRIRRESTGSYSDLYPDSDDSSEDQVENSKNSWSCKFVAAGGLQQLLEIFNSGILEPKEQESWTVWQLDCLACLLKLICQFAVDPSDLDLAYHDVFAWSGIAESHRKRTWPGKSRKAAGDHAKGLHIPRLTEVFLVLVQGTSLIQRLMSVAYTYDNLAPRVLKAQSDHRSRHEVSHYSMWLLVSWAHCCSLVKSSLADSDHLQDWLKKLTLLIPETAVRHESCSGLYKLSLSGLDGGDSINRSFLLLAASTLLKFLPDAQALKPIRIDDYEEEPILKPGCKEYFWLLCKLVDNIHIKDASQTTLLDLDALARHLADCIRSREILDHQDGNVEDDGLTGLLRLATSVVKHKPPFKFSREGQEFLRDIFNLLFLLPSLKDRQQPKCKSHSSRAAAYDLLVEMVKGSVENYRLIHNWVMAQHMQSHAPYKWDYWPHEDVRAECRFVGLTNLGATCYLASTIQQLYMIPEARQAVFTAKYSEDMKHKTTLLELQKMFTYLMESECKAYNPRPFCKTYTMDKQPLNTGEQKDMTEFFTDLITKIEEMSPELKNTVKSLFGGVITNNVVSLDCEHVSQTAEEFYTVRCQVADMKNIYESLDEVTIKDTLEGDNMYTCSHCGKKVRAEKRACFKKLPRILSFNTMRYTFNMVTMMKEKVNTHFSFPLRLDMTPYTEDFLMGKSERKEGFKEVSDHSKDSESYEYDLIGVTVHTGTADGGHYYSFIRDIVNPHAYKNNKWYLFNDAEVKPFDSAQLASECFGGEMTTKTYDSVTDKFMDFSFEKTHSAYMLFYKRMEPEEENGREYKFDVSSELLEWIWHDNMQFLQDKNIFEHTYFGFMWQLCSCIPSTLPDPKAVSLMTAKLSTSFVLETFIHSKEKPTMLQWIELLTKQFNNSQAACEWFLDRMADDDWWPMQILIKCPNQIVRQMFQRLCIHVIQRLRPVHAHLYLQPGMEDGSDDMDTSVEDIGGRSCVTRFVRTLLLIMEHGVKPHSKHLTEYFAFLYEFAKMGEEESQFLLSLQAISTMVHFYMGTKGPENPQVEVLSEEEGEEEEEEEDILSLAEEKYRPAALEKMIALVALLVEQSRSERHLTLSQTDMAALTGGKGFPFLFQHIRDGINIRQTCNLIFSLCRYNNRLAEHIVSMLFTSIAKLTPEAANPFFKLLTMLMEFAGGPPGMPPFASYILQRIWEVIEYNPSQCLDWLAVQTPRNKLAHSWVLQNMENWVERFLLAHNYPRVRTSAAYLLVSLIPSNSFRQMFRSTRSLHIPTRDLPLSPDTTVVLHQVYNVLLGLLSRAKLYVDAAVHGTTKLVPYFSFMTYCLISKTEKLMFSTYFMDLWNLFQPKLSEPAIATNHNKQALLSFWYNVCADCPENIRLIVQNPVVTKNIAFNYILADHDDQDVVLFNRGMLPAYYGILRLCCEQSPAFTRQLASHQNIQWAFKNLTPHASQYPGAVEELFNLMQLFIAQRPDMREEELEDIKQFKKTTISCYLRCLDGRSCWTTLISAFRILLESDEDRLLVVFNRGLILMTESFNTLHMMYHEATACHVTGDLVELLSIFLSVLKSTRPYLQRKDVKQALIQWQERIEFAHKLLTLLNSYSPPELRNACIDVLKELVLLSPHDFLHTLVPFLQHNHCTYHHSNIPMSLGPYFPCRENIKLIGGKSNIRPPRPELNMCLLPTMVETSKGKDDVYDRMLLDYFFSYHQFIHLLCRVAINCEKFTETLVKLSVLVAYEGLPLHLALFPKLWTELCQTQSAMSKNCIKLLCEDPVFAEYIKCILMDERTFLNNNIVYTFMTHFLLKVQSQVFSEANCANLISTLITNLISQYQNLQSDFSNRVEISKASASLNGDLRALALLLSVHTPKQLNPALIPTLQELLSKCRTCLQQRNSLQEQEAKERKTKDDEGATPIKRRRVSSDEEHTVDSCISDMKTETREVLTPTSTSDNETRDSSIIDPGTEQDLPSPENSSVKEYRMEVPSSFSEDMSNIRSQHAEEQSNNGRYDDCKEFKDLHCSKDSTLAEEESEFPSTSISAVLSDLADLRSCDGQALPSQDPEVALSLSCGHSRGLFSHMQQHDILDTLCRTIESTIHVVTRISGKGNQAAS

O=C(CCl)N1CCC(c2nc3ccccc3o2)CC1
inactive: [1] -0.0485 | [2] -0.24 | [3] -0.183 | [4] 0.016 | [5] -0.231
